Screens (PubChem BioAssay)
FLuc inh: blocks purified firefly luciferase enzyme activity. Potency, µM (series often up to 115 µM), usual class: inhibitors. purified P. pyralis luciferase, luminescence, biochemical. P08659. hit rate 2.5% among 76,000; note: nearly all actives have a fitted effect of over 65% in size
Target sequence (P08659 whole entry, looked up): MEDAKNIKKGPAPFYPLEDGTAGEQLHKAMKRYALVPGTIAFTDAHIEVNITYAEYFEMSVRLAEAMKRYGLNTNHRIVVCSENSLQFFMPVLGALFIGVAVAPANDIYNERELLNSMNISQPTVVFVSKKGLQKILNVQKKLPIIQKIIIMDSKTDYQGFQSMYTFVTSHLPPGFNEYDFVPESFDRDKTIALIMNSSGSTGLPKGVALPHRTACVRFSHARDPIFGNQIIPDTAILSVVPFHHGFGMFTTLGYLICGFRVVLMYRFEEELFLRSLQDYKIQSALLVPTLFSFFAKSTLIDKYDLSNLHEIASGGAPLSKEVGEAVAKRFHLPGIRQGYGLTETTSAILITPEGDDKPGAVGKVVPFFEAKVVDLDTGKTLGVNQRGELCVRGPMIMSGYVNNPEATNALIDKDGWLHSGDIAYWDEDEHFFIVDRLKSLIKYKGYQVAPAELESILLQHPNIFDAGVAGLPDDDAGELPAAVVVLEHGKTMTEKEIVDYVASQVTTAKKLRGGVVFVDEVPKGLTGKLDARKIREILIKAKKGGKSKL
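FLuc 10nM, D-luciferin 10uM, ATP 10uM, Mg acetate 10mM, Tris acetate pH 7.5, Tween/BSA; cpd qHTS; enzyme added last; CCD luminescence.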
NIH3T3 tox: cytotoxic compounds in NIH 3T3 cells. AID 1345082. NIH 3T3 viability, CellTiter-Glo ATP luminescence, 48-72 h. Potency, µM (titrated, usually from 96.7 µM), usual class: inhibitors. hit rate 4.3% among 94,000; note: nearly all actives have a fitted effect of over 55% in size
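NIH 3T3 cells at 400 cells/well received 23 nL of compound by pintool and were incubated 48 or 72 h at 37 °C. Viability was read as ATP-coupled CellTiter-Glo luminescence.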
hNpr1 antagonist: antagonists of human natriuretic peptide receptor Npr1; HEK293 hNpr1 GloSensor cGMP, ANP-stimulated luminescence; P16066; Potency, µM (highest dose often 46.3 µM), hits mostly inhibitors; hit rate 1.6% among 76,000; calls by dose curve; note: nearly all actives have a fitted effect of over 60% in size
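Compound pre-incubated 30 min at room temperature on GloSensor-loaded HEK293 cells stably carrying hNpr1 and the pGS-40F cGMP biosensor. Stimulation uses hNppA at 0.1 nM final; luminescence is taken at baseline and 20 min post-agonist.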
GPT2 inhibitor: blocks human glutamate pyruvate transaminase 2; Q8TD30; Recombinant GPT2, coupled pyruvate oxidase/HRP Amplex Red fluorescence; Potency, µM (top dose mostly 57.7 µM), hits mostly inhibitors; hit rate 0.25% among 100,000; note: nearly all actives have a fitted effect of over 60% in size
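GPT2 10ng/uL, a-KG 250uM, L-Ala 2mM, HEPES pH7.5 + 0.0001% Tween; 30 min RT. Then Amplex mix (PO/HRP/ThPP), 30 min RT dark, fluorescence. AOA 50uM used as positive control.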
HEK cytotox: HEK 293 cell cytotoxicity; HEK 293 viability, ATP luminescence (CellTiter-Glo), 48-72 h; Potency, µM (highest dose often 115 µM), most hits filed as inhibitors; hit rate 6.6% among 94,000; note: nearly all actives have a fitted effect of over 60% in size
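Read-out: CellTiter-Glo ATP luminescence. Cells: HEK 293, 250 cells/well. Exposure: 48 or 72 hr, 37 degree Celsius.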
Npr1 antag conf: hNpr1 antagonism, confirmation assay | HEK293 hNpr1 cGMP GloSensor luminescence, ANP-stimulated | hit rate 76% among 1,400 | Potency, µM (top dose mostly 57.6 µM), usual class: inhibitors | shares compounds with hNpr1 antagonist; calls by dose curve; note: nearly all actives have a fitted effect of over 70% in size
NPR2 antag: selectivity test of Npr1 antagonists against human Npr2. HEK293 hNpr2 GloSensor cGMP luminescence, CNP-stimulated. hit rate 67% among 1,400. Potency, µM (highest dose often 57.6 µM), actives largely listed as inhibitors. shares compounds with hNpr1 antagonist. AID 1347046; calls by dose curve; note: nearly all actives have a fitted effect of over 70% in size
FLuc counter: FLuc enzyme inhibition, Npr1 counter-screen. shares compounds with hNpr1 antagonist. purified FLuc enzyme, luminescence, Km substrate. Potency, µM (highest dose often 57.6 µM), usual class: inhibitors. hit rate 0.7% among 1,400. AID 1347047
GloSensor cGMP: control cell line activity, Npr1 antagonist counter-screen; shares compounds with hNpr1 antagonist; HEK293 GloSensor cGMP, SNP-stimulated, luminescence; Potency, µM (series often up to 57.6 µM), most hits filed as inhibitors; hit rate 69% among 1,400; calls by dose curve; note: nearly all actives have a fitted effect of over 70% in size
Hits are given with their value. Hits are enriched below; roughly 10% of the tested compounds scored in any of these assays. Unless noted, calls come from the whole dose curve; as a rule, active = well fitted curve in the direction sought with a large enough effect; inconclusive = small, poorly fitted or top-dose-only effect, or another doubt; inactive = no such curve, though single readings can be large; an effect the other way counts as inactive or inconclusive.

What do the screens show for `Clc1cnccc1CN1CCNc2cnc(-c3ccccc3)cc2C1`?
FLuc inh: inactive; NIH3T3 tox: inconclusive; hNpr1 antagonist: 28µM; GPT2 inhibitor: inactive; HEK cytotox: inconclusive; Npr1 antag conf: 31µM; NPR2 antag: 35µM; FLuc counter: inactive; GloSensor cGMP: 31µM

Results for O=C(Nc1cccc(Cl)c1)C1CCN(c2cc(C(F)(F)F)ncn2)CC1 ?
FLuc inh: inactive; NIH3T3 tox: inconclusive; hNpr1 antagonist: inconclusive; GPT2 inhibitor: inactive; HEK cytotox: inconclusive; Npr1 antag conf: 24.3µM; NPR2 antag: inconclusive; FLuc counter: inactive; GloSensor cGMP: inconclusive

What do the screens show for `CN(Cc1cnc2ccccc2c1)C(=O)c1ccc(CCC(C)(C)O)cc1`?
FLuc inh: inactive; NIH3T3 tox: inconclusive; hNpr1 antagonist: 2.5µM; GPT2 inhibitor: inconclusive; HEK cytotox: 40µM; Npr1 antag conf: 5.4µM; NPR2 antag: 6.9µM; FLuc counter: inactive; GloSensor cGMP: 3.9µM

How did COc1cccc(N2CCN(C(=O)c3cc4n(n3)CC(c3ccc(Cl)cc3)OC4)CC2)c1 (centres undefined) do in these assays?
FLuc inh: inactive; NIH3T3 tox: inconclusive; hNpr1 antagonist: 15.8µM; GPT2 inhibitor: inactive; HEK cytotox: inconclusive; Npr1 antag conf: 27.3µM; NPR2 antag: inconclusive; FLuc counter: inactive; GloSensor cGMP: inconclusive

What do the screens show for `COC[C@@H](N)C(=O)N1C[C@@H]2C[C@H]1C(=O)N2c1cc(-c2ccccc2)ccc1OC`?
FLuc inh: inactive; NIH3T3 tox: inactive; hNpr1 antagonist: inactive; GPT2 inhibitor: inactive; HEK cytotox: inactive

What do the screens show for `COc1ccc(C2Cn3nnc(C(=O)N4CCN(C(=O)CCc5ccccc5)CC4)c3CO2)cc1` (centres undefined)?
FLuc inh: inactive; NIH3T3 tox: inactive; hNpr1 antagonist: inconclusive; GPT2 inhibitor: inactive; HEK cytotox: inconclusive; Npr1 antag conf: 24.3µM; NPR2 antag: inconclusive; FLuc counter: inactive; GloSensor cGMP: 21.7µM

Results for O=C(NCc1cccc(F)c1)c1csc(N2CCN(c3ccc(Cl)cc3)CC2)n1 ?
FLuc inh: inactive; NIH3T3 tox: inactive; hNpr1 antagonist: 13µM; GPT2 inhibitor: inactive; HEK cytotox: inconclusive; Npr1 antag conf: 24µM; NPR2 antag: 24µM; FLuc counter: inactive; GloSensor cGMP: 22µM

What do the screens show for `CC(=O)Nc1ccccc1-c1c(C)nn2c1N(C(=O)c1ccc(Oc3ccccc3)cc1)CCC2`?
FLuc inh: inactive; NIH3T3 tox: inconclusive; hNpr1 antagonist: 11µM; GPT2 inhibitor: inconclusive; HEK cytotox: inconclusive; Npr1 antag conf: 19µM; NPR2 antag: 17µM; FLuc counter: inactive; GloSensor cGMP: 17µM

How did CCOc1ccc(C(=O)N2CCCN(c3cc(-c4ccc(F)cc4)[nH]n3)CC2)cc1 do in these assays?
FLuc inh: inactive; NIH3T3 tox: inconclusive; hNpr1 antagonist: 22.4µM; GPT2 inhibitor: inconclusive; HEK cytotox: 31.6µM; Npr1 antag conf: 27.3µM; NPR2 antag: inconclusive; FLuc counter: inactive; GloSensor cGMP: 21.7µM

What do the screens show for `COc1ccccc1-c1cccc(CN2CCCC(C(=O)N(C)C)C2)c1` (centres undefined)?
NIH3T3 tox: inconclusive; GPT2 inhibitor: inactive; HEK cytotox: inconclusive

How did COc1cccc(CC(=O)N2CCN(C(=O)c3nnn4c3COC(c3ccc(Cl)cc3)C4)CC2)c1 (centres undefined) do in these assays?
FLuc inh: inactive; NIH3T3 tox: inactive; hNpr1 antagonist: 11.2µM; GPT2 inhibitor: inactive; HEK cytotox: inactive; Npr1 antag conf: 24.3µM; NPR2 antag: 24.3µM; FLuc counter: inactive; GloSensor cGMP: 21.7µM

Results for Cc1nnc2ccc(NC3CCCC3)nn12 ?
FLuc inh: inactive; NIH3T3 tox: inactive; hNpr1 antagonist: inactive; GPT2 inhibitor: inactive; HEK cytotox: inactive

How did Cc1ccc2c(c1)nc1n2[C@@H](CNCc2ccccc2)COC1 do in these assays?
FLuc inh: inactive; NIH3T3 tox: 112µM; hNpr1 antagonist: inconclusive; GPT2 inhibitor: inactive; HEK cytotox: inconclusive; Npr1 antag conf: 35µM; NPR2 antag: inconclusive; FLuc counter: inactive; GloSensor cGMP: inconclusive

How did CCOc1ccc(C(=O)N2CCC(Cc3nc(-c4ccc(F)cc4)no3)CC2)cc1OCC do in these assays?
FLuc inh: inactive; NIH3T3 tox: 40µM; hNpr1 antagonist: 4µM; GPT2 inhibitor: inactive; HEK cytotox: inconclusive; Npr1 antag conf: 3.9µM; NPR2 antag: 6.1µM; FLuc counter: inactive; GloSensor cGMP: 4.8µM

How did O=C(c1ccc2nc(-c3ccc(F)cc3)cn2c1)N1CCC(F)CC1 do in these assays?
FLuc inh: inactive; NIH3T3 tox: inactive; hNpr1 antagonist: inactive; GPT2 inhibitor: inactive; HEK cytotox: inconclusive

Results for O=C(NCc1ccc(Cl)cc1)C1CCN(c2cc(C(F)(F)F)ncn2)CC1 ?
FLuc inh: inactive; NIH3T3 tox: inconclusive; hNpr1 antagonist: 11µM; GPT2 inhibitor: inactive; HEK cytotox: inconclusive; Npr1 antag conf: 19µM; NPR2 antag: 19µM; FLuc counter: inactive; GloSensor cGMP: 15µM

Results for O=c1n(-c2ccncc2)nc2n1CCN(Cc1ccc(F)cc1)C2 ?
FLuc inh: inactive; NIH3T3 tox: inconclusive; hNpr1 antagonist: inconclusive; GPT2 inhibitor: inactive; HEK cytotox: inconclusive

How did Cc1ncoc1C(=O)N1CCOc2ccc(CCC(=O)NCC3CC3)cc2C1 do in these assays?
FLuc inh: inactive; NIH3T3 tox: inactive; hNpr1 antagonist: inactive; GPT2 inhibitor: inactive; HEK cytotox: inactive

Results for O=C(NC[C@@H]1CCCO1)c1ncoc1C1CC1 ?
FLuc inh: inactive; NIH3T3 tox: inactive; hNpr1 antagonist: inactive; GPT2 inhibitor: inactive; HEK cytotox: inactive
